Screening data: PubChem, National Center for Advancing Translational Sciences (NCATS)
IL-1B inflam inh: inflammasome signaling inhibition, IL-1 beta readout; THP-1 LPS/ATP IL-1B secretion, AlphaLISA, 16 h; active compounds read low; activity change, % at 57.5 µM; actives 4.7% (n = 360,000); AID 743279; in the data active = activity change below about -50%; inconclusive = mostly about -30% to -49%
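THP-1 cells pretreated 1 hr with compounds (up to 57.5 uM final), then stimulated with LPS (250 ng/mL final) plus ATP (1.25 mM final); secreted IL-1B measured by AlphaLISA after 16 hr, decreased signal indicating inhibition.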
DT40 TDP1 CPT: DT40-hTDP1 cell growth loss with CPT. chicken DT40 Tdp1-/-;hTDP1 cells + 20 nM CPT, ATP luminescence, 48 h. Potency, µM (titrated, usually from 46.2 µM), for the others: at the top dose activity change, negative = growth inhibition, actives largely listed as inhibitors. actives 12% (n = 420,000). AID 686979; also: potency is read from the fitted curve at half-maximal effect; nearly all actives have a fitted effect of over 55% in size
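Chicken DT40 Tdp1-/- cells stably complemented with human TDP1 were seeded at 400 cells/well in medium containing 20 nM camptothecin, exposed to pin-transferred compounds, and grown at 37 °C for at least 48 hr. Viability was read as ATP luminescence.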
RORgamma inh: inhibitors of mouse ROR gamma transcriptional activity. Potency, µM (series often up to 53.6 µM), inactives show at the top dose activity change, negative = inhibition, actives largely listed as inhibitors. Drosophila S2 Gal4-RORgamma UAS-luciferase reporter, 20 h. actives 5.4% (n = 310,000). P51450; also: potency is read from the fitted curve at half-maximal effect; nearly all actives have a fitted effect of over 60% in size
Target sequence (P51450 whole entry, looked up, the tested form may be a part): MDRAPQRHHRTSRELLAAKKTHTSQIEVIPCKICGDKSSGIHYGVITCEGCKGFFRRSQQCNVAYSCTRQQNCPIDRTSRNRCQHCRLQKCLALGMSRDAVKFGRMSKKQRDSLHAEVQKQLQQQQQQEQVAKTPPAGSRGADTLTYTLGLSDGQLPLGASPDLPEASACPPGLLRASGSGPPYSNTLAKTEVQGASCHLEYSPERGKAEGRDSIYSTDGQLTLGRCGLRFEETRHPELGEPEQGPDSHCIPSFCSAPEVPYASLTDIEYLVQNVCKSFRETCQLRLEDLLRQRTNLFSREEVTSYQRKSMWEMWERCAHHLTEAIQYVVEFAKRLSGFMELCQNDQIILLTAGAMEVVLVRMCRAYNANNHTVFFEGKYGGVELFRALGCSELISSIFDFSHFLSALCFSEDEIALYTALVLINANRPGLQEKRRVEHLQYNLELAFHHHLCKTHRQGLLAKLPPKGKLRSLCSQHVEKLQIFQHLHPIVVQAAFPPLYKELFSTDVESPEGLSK
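Drosophila Schneider cells stably carrying a metallothionein-driven Gal4 DBD–ROR gamma fusion and a UAS-Photinus luciferase reporter were exposed to compound for 1 hr, then induced with copper sulfate (700 uM final) for 20 hr at ambient temperature before luminescence reading.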
DT40 TDP1 no CPT: qHTS for Inhibitors of human tyrosyl-DNA phosphodiesterase 1 (TDP1): qHTS in cells in absence of CPT; DT40 Tdp1-/- hTDP1 cells, no CPT, ATP luminescence, 48 h; Potency, µM (highest dose often 46.2 µM), without a hit: at the highest dose activity change, negative = growth inhibition, actives largely listed as inhibitors; actives 15% (n = 420,000); AID 686978, 2013; also: potency is read from the fitted curve at half-maximal effect; nearly all actives have a fitted effect of over 55% in size
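Chicken DT40 Tdp1-/- cells stably complemented with human TDP1 were seeded at 400 cells/well with DMSO in place of 20 nM camptothecin. After compound pinning, cells grew at least 48 hr at 37 °C; viability read by CellTiter-Glo luminescence.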
Gal4-VP16 FLuc: inhibits Gal4-VP16 luciferase reporter, ROR gamma counter-screen | Drosophila S2 Gal4-VP16 UAS-luciferase, luminescence, 20 h | Potency, µM (doses to about 53.6 µM), for the others: top-dose activity, negative = inhibition, hits mostly inhibitors | actives 3.5% (n = 310,000) | AID 2546;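 also: Gal4-VP16 expression switched on by copper sulfate through the metallothionein promoter; potency is read from the fitted curve at half-maximal effect; nearly all actives have a fitted effect of over 50% in size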
ELG1 repair inh: ELG1-dependent DNA repair inhibition | actives 2.3% (n = 330,000) | Potency, µM (top dose mostly 46.1 µM), without a hit: top-dose activity change, negative = inhibition, actives largely listed as inhibitors | HEK293T ELG1-luciferase reporter, luminescence, 16 h; DNA damage induced by 5-fluorouridine | AID 504467; also: potency is read from the fitted curve at half-maximal effect; nearly all actives have a fitted effect of over 55% in size
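Reporter activity after DNA damage by 5-fluorouridine is monitored. Compound-treated cells incubate 16 hr at 37 °C, then ONE-Glo is added for 30 min before luminescence reading.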
Numbers without * were called inactive; ? = inconclusive; . = no result shown; ! = not active in a repeat; [ ] = remark or other dose. This is a sample that favours compounds with a hit; in the whole collection about 21% have one here. Unless noted, calls follow the shape of the dose curve; as a rule, active = well fitted curve in the direction sought with a large enough effect; inconclusive = small, poorly fitted or top-dose-only effect, or another doubt; inactive = no such curve, though single readings can be large; an effect the other way counts as inactive or inconclusive. % is scaled to controls: 0 for no effect and ±100 for the full control effect.

SMILES	IL-1B inflam inh	DT40 TDP1 CPT	RORgamma inh	DT40 TDP1 no CPT	Gal4-VP16 FLuc	ELG1 repair inh
CCSc1nnc(-c2cccc(S(=O)(=O)N(C)C)c2)n1-c1cc(OC)ccc1OC	8.8	14.1µM*	0.2%	?	-5.8%	?
COc1ccc(Cc2nnc(NC(=O)CSc3ccc(Cl)cc3)s2)cc1OC	.	.	12.6µM*	.	?	?
O=C(NN=C1CCCC1)c1n[nH]c2c1CCC2	109.0	0.7%	-10.5%	7.5%	6.0%	?
COc1cc(C(=O)NCCCCCCNC(=O)c2cc(OC)c(OC)c(OC)c2)cc(OC)c1OC	8.4	11.1%	10.0%[1.91 µM]	0.5%	-10.1%	?
Cc1ccc(NC(=O)CSc2nnc(-c3cccnc3)n2-c2ccc(C)cc2)cc1	-14.0	-27.6%	?	?	?	?
FC(F)(F)c1cccc(NC(=S)N2CCN(c3ccccc3)CC2)c1	10.9	-26.1%	?	?	0.4%	?
O=C(CCn1c(=O)c2cccn2c2cccnc21)NCCCN1CCN(c2ccc(F)cc2)CC1	-25.3	-19.1%	.	?	.	.
O=C(OCc1cc(=O)n2nc(-c3cccs3)sc2n1)c1ccccc1Cl	.	-6.1%	.	-8.9%	.	.
CCN1CCN(c2cc(C)c3cc(NC(=O)c4ccc5c(c4)OCO5)ccc3n2)CC1	19.6	11.6µM*	?	14.6µM*	?	?
Cc1cccc(N2CCN(C(=O)c3nn(C)c4c3CS(=O)(=O)c3ccccc3-4)CC2C)c1 (stereo unspecified)	-21.1	23.1µM*	15.3%	18.4µM*	-2.3%	?
CCCCCCC#CC1C=CC(OC(=O)OCC)C(COC(=O)OCC)O1 (stereo unspecified)	.	.	?	.	8.1%[10 µM]	.
Cc1cccc(NCC(=O)N/N=C\c2cccn2C)c1	-26.2	-7.5%	-10.6%	-28.6%	6.8%	13.9%
O=C(CN(Cc1ccc(Cl)cc1)C(=O)c1csnn1)NCc1ccc(F)cc1	15.7	-16.2%	20.9%	?	1.9%	-0.3%
CC1CCc2c(sc3nc(CSc4ncn[nH]4)[nH]c(=O)c23)C1 (stereo unspecified)	-7.9	5.7%	-68.2%	?	?	?
COC(=O)c1ccc2nc(C)cc(Nc3ccccc3C)c2c1	16.1	?	55.4%	?	-7.1%	-11.6%
CCOc1ccccc1C(=O)NC(C)CCc1ccccc1 (stereo unspecified)	13.1	?	.	16.4µM*	.	.
O=C(COC(=O)CCC(=O)N1CCOCC1)Nc1ccc(Br)cc1Br	-16.4	-4.8%	.	1.6%	.	16.4%
c1ccc(CCNc2ncnc3scc(C4COc5ccccc5O4)c23)cc1 (stereo unspecified)	0.2	?	-18.6%	18.4µM*	-20.3%	?
Cc1ccc2c(CN3CCN(CCO)CC3)cc(=O)oc2c1C	-8.2	7.0%	-38.8%	-24.8%	2.1%	-0.6%
CCCN1CCN(c2ncnc3sc(C(=O)Nc4c(C)cc(C)cc4C)c(C)c23)CC1	.	16.4µM*	.	10.3µM*	.	.
CC(C)(C)S(=O)(=O)N1C[C@@H]2CC/C=C\C/C(c3ccccc3)=C\2[C@H]1CCO	-1.0	?	.	?	.	.
CC(C)C[C@H](NC(=O)[C@H](CCCCN)NC(=O)CNC(=O)[C@H](CC(C)C)NC(=O)[C@@H](N)C(C)C)C(=O)N[C@@H](CO)C(=O)N[C@@H](CCC(N)=O)C(=O)N[C@@H](CCC(=O)O)C(=O)N[C@@H](CC(C)C)C(=O)N[C@@H](Cc1cnc[nH]1)C(=O)N[C@@H](CCCCN)C(=O)N[C@@H](CC(C)C)C(=O)N[C@@H](CCC(N)=O)C(=O)N[C@H](C(=O)N[C@@H](Cc1ccc(O)cc1)C(=O)N1CCC[C@H]1C(=O)N[C@@H](CCCNC(=N)N)C(=O)N[C@H](C(=O)N[C@@H](CC(N)=O)C(=O)N[C@H](C(=O)NCC(=O)N[C@@H](CO)C(=O)NCC(=O)N[C@H](C(=O)N1CCC[C@H]1C(N)=O)[C@@H](C)O)[C@@H](C)O)[C@@H](C)O)[C@@H](C)O	.	.	17.9%	.	-1.1%	.
Cc1ccc(Cn2ccn(CC(=O)Nc3c(C)cc(C)cc3C)c(=O)c2=O)cc1	.	1.8%	.	1.8%	.	.
COC(=O)N1c2ccccc2C23[C@@H]4CN5CCC[C@]6(CCC12C(O)(C6)C4=O)[C@H]53	.	-14.5%[9.04 µM]	-30.2%	-14.8%[9.04 µM]	-5.4%	.
CCc1ccccc1OCC(=O)N1CCN(c2ncccn2)CC1	-3.4	?	.	?	.	1.9%
SMILES	IL-1B inflam inh	DT40 TDP1 CPT	RORgamma inh	DT40 TDP1 no CPT	Gal4-VP16 FLuc	ELG1 repair inh
COc1ccc(N=Nc2cc(-c3ccccc3)ccc2O)cc1	-21.0	-1.7%	-0.5%	-15.2%	0.6%	13.1%
CN(C)CCCn1c2c(c(SCC(=O)Nc3ccc4c(c3)OCCO4)nc1=O)CCCC2	-19.4	-17.7%	.	?	.	.
CCC(CC)c1nn2c(=O)cc(COc3ccc(NC(=O)c4ccccc4Cl)cc3)nc2s1	.	?	.	2.31µM*	.	.
O=C(Nc1ccc(F)cc1F)N1CCCC(c2nc(-c3ccc(F)cc3)no2)C1 (stereo unspecified)	-14.8	18.4µM*	2.4%	?	-3.8%	?
COc1ccc(C(=O)C2CCCN(Cc3ccc4c(c3)OCCO4)C2)cc1F (stereo unspecified)	-5.4	?	2.4%	-21.4%	3.6%	28.7%
CN(Cc1cccc(C(F)(F)F)c1)C(=O)[C@H]1O[C@@H](n2ccc(N)nc2=O)[C@H](O)[C@@H]1O	20.9	4.4%	.	17.5%	.	.
O=C(Nc1cccc2ccccc12)NC1CCCCC1	-6.4	-1.1%	1.4%	2.0%	18.8%	5.1%
CCOC(=O)Nc1ccc(NCc2ccc(F)cc2)nc1N	-14.7	?	-14.6%	16.4µM*!	-5.9%	-2.0%
COc1ccc(OC)c(Nc2cc(C)nc3ccc(C)cc23)c1	-77.3*	4.61µM*	.	5.17µM*	.	.
CN(Cc1ccccc1)C(=O)c1ccc(NC(=O)Cc2ccc(NC(=O)C3CCN(C(=O)C4CCC4)CC3)cc2)cc1	-19.9	?	.	?	.	.
COc1ccc(C)cc1NC(=O)c1sc2ncnc(N3CCN(c4ccccn4)CC3)c2c1C	-6.1	16.4µM*	7.4%	18.4µM*	3.4%	6.51µM*
COc1ccc(Cl)cc1NC(=O)CN1C(=O)CSc2ccc(S(=O)(=O)N3CCCC3)cc21	.	16.4µM*	.	23.1µM*	.	.
Oc1ccc(CCNc2ncnc3ccc(Cl)cc23)cc1	45.9	2.59µM*	?	2.31µM*	6.31µM*	?
Cc1cc(=O)n2nc(N3CCC(C(=O)NCc4cccc(Br)c4)CC3)sc2n1	11.5	-0.5%	25.3%	16.9%	-2.9%	-0.3%
COC(=O)c1ccc(Nc2cc(C)nc3ccc(C)cc23)cc1	-92.6*	14.6µM*	?	20.6µM*	-26.0%	?
CN1C(=O)C(O)(CC(=O)c2ccncc2)c2ccccc21 (stereo unspecified)	-52.8*	?	-68.3%	?	13.2%	15.4%
O=C(CCl)N1CCN(S(=O)(=O)c2ccc3c(c2)OCCCO3)CC1	-96.4*	5.17µM*	.	3.66µM*	.	18.3µM*
O=C(/C(Br)=C/Nc1cc(Cl)ccc1Cl)C(F)(F)F	0.0	20.6µM*	-41.2%	14.6µM*	-5.0%	?
COc1cccc(-c2ccc(NC(=O)C3CCCN(Cc4ccccn4)C3)cc2)c1 (stereo unspecified)	18.6	?	.	?	.	.
Brc1ccc[n+](CCc2ccccc2)c1	.	-6.6%	.	-24.0%	.	.
N#CC(c1ccncc1)(c1ncc(C(F)(F)F)cc1Cl)N1CCOCC1 (stereo unspecified)	-76.8*	-4.4%	9.1%	?	-8.7%	-6.3%
O=C(Cn1cc(F)c(=O)[nH]c1=O)c1ccco1	15.2	-5.7%	.	-16.8%	.	.
